# Source: PubChem BioAssay AID1987 (The Scripps Research Institute Molecular Screening Center, 2009)
# The campaign covered roughly 320,000 compounds. About 560 (0.17%) were called active. The entries come from a sample that favours actives as a whole. Unmarked numbers belong to inactive results.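 The calls were made as follows: active = inhibition above the campaign's mean inhibition across all tested compounds plus 3 SD (cut at about 9.5% in these data); inactive = the rest.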
# Target: Serine/threonine-protein phosphatase 5 (Homo sapiens) (UniProt P53041)
# Assay: inhibition of human PP5 catalytic activity – biochemical, fluorescence, primary screen (AID 1987);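 also: 0% = DMSO only and 100% = 100 µM cantharidin control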
# Conditions: purified PP5c, OMFP substrate fluorescence; at 6.7 µM; active compounds read high
# Serine/threonine-protein phosphatase 5 (Homo sapiens), sequence (P53041 whole entry, looked up): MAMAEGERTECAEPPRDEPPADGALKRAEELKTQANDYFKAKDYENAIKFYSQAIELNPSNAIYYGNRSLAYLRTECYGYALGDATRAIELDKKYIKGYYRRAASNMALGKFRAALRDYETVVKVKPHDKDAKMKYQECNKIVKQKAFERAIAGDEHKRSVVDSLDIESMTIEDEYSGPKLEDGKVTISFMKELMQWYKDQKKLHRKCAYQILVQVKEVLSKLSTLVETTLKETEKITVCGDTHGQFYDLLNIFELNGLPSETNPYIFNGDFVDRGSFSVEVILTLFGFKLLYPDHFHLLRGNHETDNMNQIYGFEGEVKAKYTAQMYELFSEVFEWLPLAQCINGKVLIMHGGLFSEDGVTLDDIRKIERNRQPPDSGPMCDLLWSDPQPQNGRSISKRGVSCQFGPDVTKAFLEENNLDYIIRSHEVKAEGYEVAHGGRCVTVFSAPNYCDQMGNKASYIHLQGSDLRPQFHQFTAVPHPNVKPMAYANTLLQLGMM
row,Structure (SMILES),inhibition
1,CCn1c(C)nc2c1C(=O)c1ccccc1C2=O,-1.27%
2,O=C1[C@H]2[C@@H](c3ccc(Cl)cc3)N3C(=O)N(c4cccc(F)c4)C(=O)[C@@]3(Cc3ccccc3)[C@H]2C(=O)N1C1CCCCC1,2.69%
3,CC(=O)Nc1ccccc1OC(C)C(=O)N1CCC(C)CC1 (stereo unspecified),-1.03%
4,COc1ccc(Cl)cc1C(=O)Nc1ccc(N(C)C(C)=O)cc1,0.43%
5,O=C(O)c1cccc2c1C(=O)N(C1CCCCC1)C2,1.97%
6,Cc1nc(NC(CC(C)C)C(=O)O)c2nc(C)oc2n1 (stereo unspecified),11.7% (active)
7,Cc1ccc(CN2CCN(Cc3cccc(C)n3)CC2CCO)cc1 (stereo unspecified),0.2%
8,Oc1c(C(c2ccccn2)N2CCOCC2)ccc2cccnc12 (stereo unspecified),11.2% (active)
9,O=C(O)c1ccc(-n2cccc2)cc1O,1.23%
10,CCOC(=O)C1=C(CC)OC(N)=C(C#N)C1c1ccc(F)cc1F (stereo unspecified),-1.28%
11,C=C(C)CNc1cc(S(=O)(=O)N2CCOCC2)ccc1Oc1ccccc1,4.3%
12,CC(C)(C)N1C(=O)[C@H]2[C@@H](c3ccc(Br)cc3)N3C(=O)N(c4cccc(Cl)c4)C(=O)[C@@]3(C)[C@H]2C1=O,5.22%
13,CN(C(=O)Nc1ccc(Cl)cc1)n1cnc2ccccc2c1=O,-2.44%
14,O=C1C=C(c2cccc(Br)c2)C[C@@H](c2ccc(F)cc2)C1,2.74%
15,Cn1c(=O)c2sccc2n(Cc2ccc(Br)cc2)c1=O,3.16%
16,CCNC(=O)c1sccc1-n1cccc1,0.46%
17,CC1CCCC(C)N1C(=O)COC(=O)COc1ccccc1C#N (stereo unspecified),-0.87%
18,Cc1c(C)c2c(OCC(=O)N[C@@H](C(=O)O)c3ccccc3)cc3c(c2oc1=O)CCC(C)(C)O3,2.43%
19,CN(CC(=O)Nc1ccccc1Cl)C(=O)COc1cccc2c1OC(C)(C)C2,1.31%
20,O=C(C1=C[C@H](C2CC2)C[C@H](OCc2ccc(CO)cc2)O1)N1CCN(Cc2ccccc2)CC1,1.72%
21,COc1ccc(NC(=O)CCCC(=O)c2ccccc2)cc1,0.28%
22,COc1ccc(/C=C2\SC(=S)N(CCC(=O)Nc3cccc(C(=O)O)c3)C2=O)cc1OC,0.86%
23,COc1ccc(OC)c(C(=O)c2ccc(Cl)cc2)c1,1.9%

row,Structure (SMILES),inhibition
1,CC(C)c1cc(CN2CCOCC2)cc(C(C)C)c1O,1.58%
2,O=Cc1cn(-c2ccccc2)nc1-c1ccccn1,0.89%
3,O=C(O)CCc1nc2cc(Cl)ccc2n(Cc2ccccc2)c1=O,-2.07%
4,COc1ccc(S(=O)(=O)N2CCN(C(=O)c3cc(C)oc3C)CC2)cc1,0.44%
5,O=C(OCc1cn(-c2ccc(Cl)c(Cl)c2)nn1)c1ccccc1Cl,1.67%
6,N#Cc1c(N2CCCCC2)nc(N)c2c(N)nc(SCC(=O)O)cc12,12.7% (active)
7,Nc1ccc(C(=O)Nc2ccccc2N)cc1,-0.77%
8,COc1ccc(-c2cc(=O)oc3cc(OC(C)C(=O)Nc4ccc(CN5CCOCC5)cc4)ccc23)cc1 (stereo unspecified),4.28%
9,O=C(O)c1ccc(S(=O)(=O)N2CCC(Cc3ccccc3)CC2)cc1,-3.11%
10,COCC1CCN(C(=O)c2ccc3oc(Cc4ccccc4)nc3c2)C1 (stereo unspecified),2.88%
11,O=C(NCc1cccc(Cl)c1)C1=CC=CN2CCS(=O)(=O)N=C12,0.61%
12,COc1ccc(CNC(=O)C2(CC3CC(c4ccccc4)=NO3)CCN(C(=O)c3cccc(O)c3)CC2)cc1 (stereo unspecified),0.71%
13,CC(C)OC(=O)c1c(NC(=O)c2ccco2)sc2c1CCCC2,1.48%
14,CC(C)OC(=O)c1sc2nc3c(cc2c1N)C(=O)CCC3,-4.25%
15,COc1ccc(OC)c(C(=O)c2ccc(C(=O)O)cc2)c1,10.3% (active)
16,Cc1ccc(Cl)cc1NC(=O)CN1CCN(S(=O)(=O)N2CCOCC2)CC1,0.83%
17,O=C(CN(CC1CCCO1)C(=O)CNS(=O)(=O)c1ccc(Cl)cc1)NCc1ccccc1 (stereo unspecified),-1.95%
18,CN1CCN(CCCNC(=O)c2ccc(/C=C3\Oc4ccccc4N(Cc4ccc(Cl)cc4)C3=O)cc2)CC1,4.83%
19,C[C@H]1[C@H]2c3nc4ccccc4n3C[C@H]1ON2C1CCCCC1,-1.65%
20,CCOC(=O)c1cnc(COc2ccccc2Cl)[nH]c1=O,-1.14%
21,Cc1ccccc1C(=O)NCC(c1ccco1)N1CCc2ccccc21 (stereo unspecified),-0.08%
22,CN(C)c1nc(N)nc(CSc2ccccn2)n1,1.71%
23,C[C@H](NC(=O)c1[nH]cnc1C(=O)Nc1nccs1)c1ccccc1,1.13%

row,Structure (SMILES),inhibition
1,CC1(c2cccc([N+](=O)[O-])c2)CC(C)(C)N(C(=O)c2ccccc2)c2ccccc21 (stereo unspecified),3.32%
2,CCN(C(=O)COc1ccc(C(=O)c2ccccc2)cc1)c1ccccc1,0.04%
3,Cc1cccn2cc(-c3cccc(S(=O)(=O)N4CCCCC4)c3)nc12,0.22%
4,COCCCNC(=O)C1CC(=O)N(CCc2ccc(F)cc2)C1 (stereo unspecified),-1.89%
5,CC1(C)CC(=O)C=C(NCCCN2CCCC2=O)C1,-3.07%
6,N#Cc1ccc(CN2CCN(CC(=O)Nc3ccccc3C(=O)NC3CC3)CC2)cc1,-0.41%
7,Cc1ccc(CCN2CC(C(=O)O)CC2=O)cc1 (stereo unspecified),5.13%
8,C=CCc1ccccc1OCC(O)CN1CCN(CCO)CC1 (stereo unspecified),0.89%
9,Cc1cccc(N(C(=O)c2csnn2)C(C(=O)NCc2ccccc2)c2ccncc2)c1 (stereo unspecified),1.82%
10,Cc1noc(C)c1C(=O)N(CC(=O)NC1CCCC1)Cc1ccccc1F,0.94%
11,O=C(O)c1cc(S(=O)(=O)Nc2ccc3cn[nH]c3c2)ccc1Br,4.94%
12,O=C(Cc1ccccc1Cl)N1CCOCC1,-1.76%
13,COc1ccccc1NC(=O)COC(=O)COc1ccccc1F,2.17%
14,CCOC(=O)N1CCN(Cc2oc(CO)cc(=O)c2O)CC1,3.28%
15,COc1ccc(CNc2c(CO)cnc3c2cnn3C)cc1,0.82%
16,CC(C)C[C@H](NC(=O)C1CC(=O)N(c2ccc3c(c2)OCCO3)C1)C(=O)NC1CCCC1 (stereo partly specified),-0.77%
17,C=CCN1CCN(C(=O)CCCc2ccccc2)CC1,2.37%
18,COCCN(C(=O)COC(=O)Cc1cccc(OC)c1)c1c(N)n(Cc2ccccc2)c(=O)[nH]c1=O,-0.76%
19,CC(C)COC(=O)c1ccc(NC(=O)C2C3C=CC(C3)C2C(=O)O)cc1 (stereo unspecified),1.86%
20,CCN1C(=O)[C@H]2[C@@H](c3ccc(SC4CCCCC4)c(OC)c3)N[C@@](Cc3ccccc3)(C(=O)OC)[C@H]2C1=O,2.69%
21,O=C(C1=C[C@H](c2ccc(C(F)(F)F)cc2)C[C@H](OCc2ccc(CO)cc2)O1)N1CCN(Cc2ccccc2)CC1,9.64% (active)
22,CCCN(CCC)S(=O)(=O)c1ccc(C(=O)N2CC3CCC(CC3)C2)cc1,2.42%
23,COc1cccc(NC(=S)C(C#N)=C2N(C)c3ccccc3N2C)c1,3.32%

row,Structure (SMILES),inhibition
1,CCCCCC1CCC(c2nnc(SCC(C)=O)o2)CC1 (stereo unspecified),2.41%
2,COCCNC(=O)c1ccc2c(c1)ncn2-c1ccc(C)c(Cl)c1,-2.87%
3,COc1ccc(NC(=S)SC)cc1OC,3.15%
4,Nc1nc(Sc2ncccc2[N+](=O)[O-])n[nH]1,1.94%
5,N#Cc1c(-c2ccccc2)c(-c2ccccc2)n[nH]c1=O,-1.11%
6,COc1ccccc1C(=O)NCCC(=O)N(C)Cc1cccnc1,0.46%
7,COc1ccc(S(=O)(=O)NNC(=O)Nc2ccc(C)cc2)c(OC)c1,0.5%
8,CCCn1c(C)cc(/C=C(\C#N)C(=O)OCC(=O)Nc2cc(OC)c(OC)c(OC)c2)c1C,0.54%
9,CCCCN(C(=O)c1ccc(OC(F)(F)F)cc1)c1c(N)n(CCC)c(=O)[nH]c1=O,2.07%
10,O=C(Nc1ccccc1)C1CC(=O)n2c(nc3ccccc32)N1 (stereo unspecified),-0.67%
11,CC(C)OC(=O)c1cc(NC(=O)C2C3CCC(O3)C2C(=O)O)cc(C(=O)OC(C)C)c1 (stereo unspecified),55.6% (active)
12,CC(C)(C)c1cc[n+](-c2[nH]c(=O)sc2/C=N/N=C(\[O-])c2ccccc2)cc1,-0.11%
13,Cc1cccc(S(=O)(=O)N2CN(CC3CCCO3)c3nc4ccccc4nc32)c1 (stereo unspecified),3.91%
14,CCOc1cnc(-c2c(-c3ccccc3Cl)noc2C)o1,3.98%
15,CC(C)(C)n1nc2c(c1NC(=O)c1ccc(S(=O)(=O)N3CCCC3)cc1)CS(=O)C2 (stereo unspecified),-2.2%
16,COc1cccc(OC)c1CN(C)C(=O)c1cnccc1C(F)(F)F,0.42%
17,C/C(N)=C(/C#N)C(=O)COC(=O)c1cc(-c2ccc(C)cc2)nc2ccccc12,3.74%
18,O=C(CCn1nnnc1CN1CCOCC1)N1CCC(c2ccccc2Cl)C1 (stereo unspecified),0.07%
19,COc1cccc(OCc2nnc3n2N=C(c2ccccc2)C(CC(=O)O)S3)c1 (stereo unspecified),-0.47%
20,COC(=O)c1cc(NC(=O)C2C3C=CC(C3)C2C(=O)O)cc(C(=O)OC)c1 (stereo unspecified),1.39%
21,Cn1c(CC(=O)Nc2ccc(F)cc2)nnc1SCC(=O)NC1CCCCC1,1.34%
22,CCOC(=O)Nc1ccc2c(c1)N(C(=O)CCCl)c1ccccc1[S@]2=O,-0.16%
